Experimental data reported in ChEMBL document CHEMBL1157539, “Thousands of chemical starting points for antimalarial lead identification” (Nature, 2010).

How the values were obtained:
Type in all cases: functional
Plasmodium falciparum [1] = assay: GSK_TCMDC: Inhibition of Plasmodium falciparum 3D7 in whole red blood cells, using parasite LDH activity as an index of growth. Test compounds present at 2uM
Plasmodium falciparum [2] = assay: GSK_TCMDC: Inhibition of Plasmodium falciparum Dd2 in whole red blood cells, using parasite LDH activity as an index of growth. Test compounds present at 2uM
HepG2 = assay: GSK_TCMDC: Percent inhibition of human HepG2 cell line. Test compounds present at 10uM.

SMILES | Inhibition (Plasmodium falciparum [1]) | Inhibition (Plasmodium falciparum [2]) | Inhibition (HepG2)
Br.CCCC1N=C(N)N=C(N)N1c1ccc(OC)cc1 (stereo not drawn) | 96% | 4% | 0%
FC(F)(F)c1ccc(/C=C/c2cncnc2Nc2ccc3[nH]c(Cc4ccccc4)nc3c2)cc1 | 100% | 100% | 21%
NC(=O)c1ccc(C(=O)Nc2cccc(-c3ccc(-c4nc5cc(C(F)(F)F)ccc5[nH]4)cc3)c2)cc1 | 100% | 31% | 35%
COc1ccc2c(c1)[nH]c1c(/C=C/c3ccc([N+](=O)[O-])cc3)nccc12 | 100% | 63% | 4%
OC[C@H]1CCCN1CC#Cc1cc2c(Nc3ccc(OCc4cccc(F)c4)c(Cl)c3)ncnc2s1 | 89% | 6% | 13%
S=C(NCCCCCN1CCC(c2c[nH]c3ccccc23)CC1)Nc1cccc(I)c1 | 99% | 14% | 69%
CC(Cc1ccc(NC(=O)c2ccc(CNCCc3ccccc3)cc2)cc1)NCCc1cccc(Cl)c1.Cl (stereo not drawn) | 100% | 99% | 100%
CCOC(=O)C1CCN(CCOc2cc(NC(=O)/C=C/c3ccccc3Cl)ccc2Br)CC1.O=C(O)C(=O)O | 87% | 29% | 6%
Cc1cc(C=C(P(=O)(OC(C)C)OC(C)C)P(=O)(OC(C)C)OC(C)C)c2ccccc2c1O | 85% | 54% | 15%
Cc1ccccc1N1CCN(c2ccc(C(=O)Nc3ccccc3)cn2)CC1.O=C(O)C(F)(F)F | 95% | 69% | 44%
O=C(/C=C/c1ccc(Cl)c(Cl)c1)NCCCCCN1CCCC(CNS(=O)(=O)c2ccc(F)cc2)C1 (stereo not drawn) | 91% | 7% | 56%
CCOC(=O)C1=C(C)N=c2sc(=Cc3ccccc3O)c(=O)n2C1c1ccc(OC)c2ccccc12 (stereo not drawn) | 97% | 38% | 0%
c1ccn2c(Sc3ncnc4sccc34)ncc2c1 | 100% | 100% | 0%
Cc1cc(CNCCCCCCCNCc2cccc([N+](=O)[O-])c2)ccc1O | 100% | 0% | 6%
COc1ccc2nccc([C@@H](O)CN3CCC(NCCOc4cccc(F)c4F)CC3)c2c1.O=C(O)C(=O)O | 100% | 85% | 9%
CCc1nc(N)nc(N)c1-c1cccc(Cl)c1 | 94% | 1% | 60%
Cc1nc(-c2cccc(Nc3nccc(NCC(O)c4ccc(C(F)(F)F)cc4)n3)c2)cs1 (stereo not drawn) | 100% | 99% | 33%
Nc1nc(N)c2c(ccc3c2ccn3Cc2ccccn2)n1 | 90% | 94% | 66%
COc1cc(F)c2nccc([C@@H](O)CN3CCC(NCc4nc5cccc(F)c5[nH]4)CC3)c2c1.O=C(O)C(=O)O | 99% | 5% | 11%
COc1cccc(C(=O)NC(c2ccccc2OC)c2cc(Cl)c3cccnc3c2O)c1 (stereo not drawn) | 91% | 36% | 58%
Cc1cccc2nc(-c3ccc(-c4cccc(NC(=O)Nc5ccc(Cl)cc5)c4)s3)[nH]c12 | 100% | 52% | 25%

SMILES | Inhibition (Plasmodium falciparum [1]) | Inhibition (Plasmodium falciparum [2]) | Inhibition (HepG2)
Oc1ccc2ccccc2c1C=NNc1nc(=Nc2ccccc2)[nH]c(=Nc2ccccc2)[nH]1 | 99% | 73% | 55%
CCc1c(CCNCCCCCCNC(C)Cc2ccc3c(c2CC)OCO3)ccc(OC)c1OC.Cl (stereo not drawn) | 100% | 64% | 100%
CC(C#N)Cc1ccc(-c2cnc(N)c3cc(-c4ccnc(N)n4)ccc23)cc1 (stereo not drawn) | 96% | 62% | 56%
COc1cc2nc(NCc3ccccc3)nc(NCc3ccccc3)c2cc1OC | 100% | 100% | 66%
CN(C)CCCOc1c(C(C)(C)C)cc(-c2cc(C(C)(C)C)c(OCCCN(C)C)c(C(C)(C)C)c2)cc1C(C)(C)C | 100% | 99% | 25%
CCCCN(C)CC#Cc1ccc(-c2ccc3[nH]c(C)c(Br)c(=O)c3c2)cn1 | 98% | 93% | 3%
CCN1CCN(CCCNc2c3ccc(Cl)cc3nc3ccc(OC)cc23)CC1.Cl | 97% | 100% | 34%
Cc1ccc(C(=O)Nc2ccc(Cl)c(N3CCN(CCc4ccccc4)CC3)c2)cc1.O=C(O)C(F)(F)F | 90% | 14% | 17%
COc1ccc(CN(C)CCCCc2ccc(NC(=O)COc3cccc4sc5ccccc5c(=O)c34)cc2)cc1OC.O=C(O)C(=O)O | 100% | 84% | 26%
c1csc(-c2nc(N3CCCC3)ncc2-c2ccsc2)n1 | 89% | 75% | 1%
CCCC(C)Nc1nc(C)cc(N[C@@H](Cc2ccccc2)C(=O)NCc2ccc(C)cc2)n1.O=C(O)C(F)(F)F (stereo partly drawn) | 100% | 93% | 22%
O=C(NCCCCN1CCC(c2c[nH]c3ccc(-c4ccccc4)cc23)CC1)c1ccc(-c2ccccc2)cc1.O=C(O)C(=O)O | 97% | 40% | 48%
CCNc1cc(C)nc(Nc2ccc(NS(=O)(=O)c3cc(OC)ccc3OC)cc2)n1 | 100% | 36% | 56%
CC(=O)Nc1ccc([N+](=O)[O-])c2c(Br)cccc12 | 100% | 0% | 0%
CC(CCc1ccccc1)NCC(O)c1ccc2c3c(cccc13)C(=O)N2C.Cl (stereo not drawn) | 99% | 57% | 37%
O=C(Nc1ccc(C(=O)Oc2ccc3ccccc3c2)cc1)N[C@@H](Cc1ccc(O)cc1)C(=O)NC1CCN(Cc2ccc(O)cc2)C1.O=C(O)C(F)(F)F (stereo partly drawn) | 86% | 1% | 1%
COc1cc(Nc2nccc(N3CCC(NC(=O)C4COc5ccccc5O4)C3)n2)cc(OC)c1OC (stereo not drawn) | 90% | 58% | 5%
O=C(Nc1ccc(-c2ccccc2)c(OCCN2CCNCC2)c1)c1ccc(-c2ccc(Cl)cc2)cc1 | 96% | 31% | 92%
COC(=O)c1cccc(OCCNC2CCN(C[C@H](O)c3ccnc4ccc(OC)cc34)CC2)c1.O=C(O)C(=O)O | 100% | 96% | 0%
O=C(/C=C/c1ccc(Cl)cc1)NCCCCCN1CCCN(C(=O)Nc2ccc(F)c(Cl)c2)CC1 | 94% | 6% | 29%
COC(=O)c1cccc(C#CCCOCCCCCCNC[C@H](O)c2cc(Cl)c(N)c(Cl)c2)c1 | 97% | 88% | 12%

SMILES | Inhibition (Plasmodium falciparum [1]) | Inhibition (Plasmodium falciparum [2]) | Inhibition (HepG2)
COc1cc2nc(N(C)C)nc(Nc3ccc4c(cnn4Cc4ccccc4)c3)c2cc1OC | 100% | 100% | 90%
C=C1C[C@@H](n2cnc3c(NC(=O)c4ccccc4)ncnc32)[C@@H](F)[C@@H]1OC(c1ccccc1)(c1ccccc1)c1ccccc1 | 98% | 97% | 16%
Cn1nccc1C(=O)NCCNCc1ccc(-c2cccc(-c3nc4cc(F)ccc4[nH]3)c2)cc1.O=C(O)C(F)(F)F | 100% | 98% | 37%
CCOc1cc(C(=O)Nc2ccc3nc(N4CCN(C)CC4)cc(C)c3c2)cc(OCC)c1OCC | 97% | 50% | 14%
CCOC(=O)NC1=NC(C)(C)N(OCCCOc2cc(Cl)c(Cl)cc2Cl)C(NC(=O)OCC)=N1 | 91% | 97% | 63%
COc1ccc(CCNc2nc(N)c3cc(OC)c(OC)cc3n2)cc1.Cl | 100% | 1% | 16%
CN(C)CCCN1CCN(C(=O)c2cc3cc(-c4ccccc4)ccc3n2S(=O)(=O)c2ccccc2)CC1 | 100% | 94% | 32%
CN1CCN(c2ccnc3ccc(NC(=O)Nc4cccc(C#N)c4)cc23)CC1 | 99% | 96% | 11%
CCCCN(CCCC)CC(O)c1cc(-c2ccc(Cl)cc2)nc2c(Cl)cc(Cl)cc12.Cl (stereo not drawn) | 97% | 97% | 0%
COc1ccc2nccc(C(=O)NC3CCC(CCN4CCc5cc(C#N)ccc5C4)CC3)c2c1.Cl (stereo not drawn) | 97% | 1% | 12%
CC1CCCCC1N(C)C1CCN(CCCNC(=O)C=Cc2cccc(C(F)(F)F)c2)CC1 (stereo not drawn) | 100% | 17% | 47%
Cc1cccc2nc(-c3cccc(-c4cccc(NC(=O)Cc5c[nH]cn5)c4)c3)[nH]c12 | 100% | 100% | 32%
CCC[C@@H](C(=O)NCCc1cccc(OC)c1)N1C(=O)c2c(ccc(OC)c2OC)C1C(=O)Nc1c(C)cccc1C (stereo partly drawn) | 94% | 32% | 6%
COc1cc2c(cc1OC)C(C(=O)Nc1ccc(C(F)(F)F)cc1)C(c1cccs1)N(C)C2=O (stereo not drawn) | 99% | 86% | 31%
O=C(c1ccc(Cl)cc1)N1CCCC(C(=O)N(Cc2nnc(-c3ccccc3Cl)o2)C2CC2)C1 (stereo not drawn) | 95% | 96% | 10%
CCC(C)c1ccc(NC(=O)Nc2ccc(Cn3ncc(N4CCCNCC4)c(Cl)c3=O)cc2)cc1.O=C(O)C(F)(F)F (stereo not drawn) | 83% | 31% | 0%
O=C(NCc1cccc(C(F)(F)F)c1)C(c1cc2ccccc2o1)N1CCN(C(c2ccccc2)c2ccccc2)CC1 (stereo not drawn) | 91% | 80% | 0%
CN(C)CCOc1cc(NC(=O)Nc2cccc3c(-c4ccncc4)cccc23)ccc1I.Cl | 100% | 28% | 20%
O=C(NCC1CCC(C(=O)NC2CCCc3ccccc32)CC1)c1ccc(O)c(-c2cccc([N+](=O)[O-])c2)c1 (stereo not drawn) | 99% | 97% | 2%
